Rows were chosen to be rich in hits. Some 9.9% of all compounds tested hit in one or more screens of this group.
SW480 rereplic: DNA re-replication induction in SW480 cells; SW480 DNA re-replication, Hoechst DNA content imaging, 48 h; 1.8% of 340,000 active; Potency, µM (titrated, usually from 46.1 µM), for the others: at the highest dose re-replication activation, hits mostly activators; note: potency is the fitted concentration of half-maximal effect; % of control where 0% means no effect; nearly all actives have a fitted effect of over 55% in size
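Per well, 250 cells were exposed to pinned compound for 48 hr. Nuclear DNA was visualised with Hoechst (40 min, 37 C) and total object intensity recorded by fluorescence scanning.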
KB-3-1 cytotox: KB-3-1 parental cell cytotoxicity. KB-3-1 viability, CellTiter-Glo ATP luminescence, 72 h. Potency, µM (doses to about 46.1 µM), most hits filed as cytotoxic. 1.4% of 400,000 active. AID 1347075; note: potency is the fitted concentration of half-maximal effect; % is set by controls: 0 for no effect and ±100 for the full control effect; nearly all actives have a fitted effect of over 60% in size
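72 h, 37 °C compound treatment of KB-3-1 parental cells; CellTiter-Glo added, 10 min, luminescence read. Data corrected against DMSO-only plates and normalized before curve fitting.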
MCF10A rereplic: induces DNA re-replication in MCF 10a normal breast cells; MCF 10A DNA re-replication, Hoechst nuclear intensity, 48 h; Potency, µM (top dose mostly 46.1 µM), for inactives: at the highest dose activity, positive = re-replication, actives largely listed as activators; 2.9% of 350,000 active; AID 624296; note: potency is the fitted concentration of half-maximal effect; % of control where 0% means no effect; nearly all actives have a fitted effect of over 50% in size
IL1B secr inh: inhibitors of inflammasome signaling (IL-1 beta secretion). THP-1 LPS/ATP IL-1B secretion, AlphaLISA, 16 h; active compounds read low. activity change, % at 57.5 µM. 4.7% of 360,000 active; in the data active = activity change below about -50%; inconclusive = mostly about -30% to -49%; note: % is set by controls: 0 for no effect and ±100 for the full control effect
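Secreted IL-1B measured by AlphaLISA bead assay after 16 h compound exposure of THP-1 cells; compounds (final up to 57.5 uM) added 1 h before LPS (250 ng/mL) and ATP (1.25 mM) stimulation; lower signal means less secretion.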
KB-V1 MDR tox: KB-V1 MDR subline cytotoxicity. 3.4% of 400,000 active. AID 1347076. Potency, µM (top dose mostly 46.1 µM), hits mostly cytotoxic. KB-V1 MDR cells viability, CellTiter-Glo, 72 h; note: potency is the fitted concentration of half-maximal effect; % is set by controls: 0 for no effect and ±100 for the full control effect; nearly all actives have a fitted effect of over 60% in size
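Luminescent ATP read-out (CellTiter-Glo, 10 min) measures survival of drug-selected KB-V1 MDR cells after 72 h, 37 degrees C compound exposure. Medium: phenol-red-free DMEM, 10% FBS. Values from fitted concentration-response curves.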
Numbers without * were called inactive; i = inactive; ? = inconclusive; / = no result shown; [ ] = remark or other dose. Unless noted, calls come from the whole dose curve; as a rule, active = well fitted curve in the direction sought with a large enough effect; inconclusive = small, poorly fitted or top-dose-only effect, or another doubt; inactive = no such curve, though single readings can be large; an effect the other way counts as inactive or inconclusive.

SMILES	SW480 rereplic	KB-3-1 cytotox	MCF10A rereplic	IL1B secr inh	KB-V1 MDR tox
O=C(NCCc1ccc(Cl)cc1)c1ccc2c(c1)OCCO2	-2%	i	-2%	0	i
O=[N+]([O-])c1ccc(Nc2ccc(F)cc2)nc1	0%	i	-2%	-11	?
CCCCN(C(=O)c1cc(S(=O)(=O)N2CCCCCC2)ccc1OC)c1ccccc1	?	?	?	-81*	i
S=c1nc(C2CC2)n(-c2ccccc2)[nH]1	-6%	i	0%	-6	i
COc1cc2nc(N3CCN(C(=O)[C@@H]4COc5ccccc5O4)CC3)nc(N)c2cc1OC	0%	/	23%	/	/
Cc1[nH]c2ccccc2c1C(=O)COC(=O)c1c(-c2ccccc2Cl)noc1C	2%	i	?	?	i
COc1ccc(OC)c(CNc2ccc([N+](=O)[O-])cc2C)c1	4%	i	-9%	-69*	?
Cc1ccc(NC2=C(Cl)C(=O)OC2OC(=O)c2ccc(C)cc2)cc1 (centres undefined)	-104%	i	?	-102*	?
c1ccc(-c2csc3ncnc(NCC4COc5ccccc5O4)c23)cc1 (centres undefined)	2%	1.6µM*	26µM*	-4	23µM*
C[C@@H](C[C@@H](O)[C@H](O)C(C)(C)O)[C@@H]1CC[C@]2(C)C3=CC[C@H]4C(C)(C)C(=O)CC[C@]4(C)[C@H]3CC[C@@]12C	2%	?	?	-53*	?
CCC(c1nnnn1CCOC)N(Cc1cc2cc(C)c(C)cc2[nH]c1=O)CC1CCCO1 (centres undefined)	-8%	i	-2%	-19	i
COc1cc([C@@H]2OC[C@@H]3[C@H]2CO[C@@H]3c2ccc3c(c2)OCO3)ccc1O	-5%	i	?	15	i
CCC(C)Sc1cc(-c2nc3ccc(C)cn3c2NCc2ccccc2)ccc1OC (centres undefined)	?	?	?	-102*	?
CN1CCN(C(=O)c2ccc3c(Cl)c4c(nc3c2)CCCC4)CC1	1%	i	-2%	-3	?
COc1ccc(NCc2nn(CC(=O)c3ccc(Br)cc3)c3[n+]2CCCCC3)cc1	-2%	i	-1%	?	i
Cc1c(Cl)cccc1NC(=O)CC(c1cccs1)N1Cc2ccccc2C1=O (centres undefined)	/	i	/	/	?
COc1ccc(C)cc1Nc1n[n+](-c2ccccc2)c(-c2ccc(N(C)C)cc2)s1	?	?	?	-67*	i
CN(CC(=O)Nc1ccccc1Cl)C(=O)COC(=O)c1ccc(Cl)nc1	-3%	i	2%	9	i
Cc1ccc(C(=O)NC(=C(Cl)Cl)S(=O)(=O)c2ccc(Cl)cc2)cc1	?	?	?	-64*	i
COC(=O)N/N=C/c1ccc(Oc2ccccc2)cc1	-12%	i	-3%	30	i
Cc1ccc(NC(CNS(=O)(=O)c2ccc(Cl)cc2)c2ccccc2)cc1 (centres undefined)	5%	?	?	?	?
COc1ccccc1N(CC(=O)N/N=C(\C)c1cccc(Br)c1)S(C)(=O)=O	-5%	i	-1%	-1	21µM*
Cc1cccc(C)c1Cn1c(C)c(C(=O)NCc2ccc(C#N)cc2)sc1=O	/	?	/	-8	18µM*
Oc1ccccc1/C=N/NC(=S)NC1CC2CCC1C2 (centres undefined)	3%	?	22%	-78*	?
Cc1sc(NC(=O)CSc2ncn(-c3ccccc3)n2)nc1-c1ccccc1	1%	?	13%	0	23µM*
SMILES	SW480 rereplic	KB-3-1 cytotox	MCF10A rereplic	IL1B secr inh	KB-V1 MDR tox
Cc1ccccc1NC(=S)NCc1cccn1C	-7%	i	5%	5	i
CSc1nn(Cc2ccc(Br)cc2)c(N(C(C)=O)C(C)=O)c1S(=O)(=O)c1ccccc1	/	i	/	/	?
Cc1cc(Cl)nc2c(C(C)C)cccc12	-12%	i	2%	40	i
CCOc1cc2c(cc1O)C(=NOC)CC1C2CCC2(C)C(O)CCC12 (centres undefined)	5.8µM*	0.65µM*	2.1µM*	-19	0.52µM*
COc1ccc2cc3cc(C(=O)NCCCN4CCC(C)CC4)oc3nc2c1	?	?	5%	-83*	i
COc1ccc(CNC(=O)C(=O)NCC2CCCO2)cc1 (centres undefined)	-27%	18µM*	?	3	i
COc1ccc(Cc2c(C)nc(N)nc2Cl)cc1	17%	i	?	0	i
CCOC(=O)c1sc(NNC(=O)c2ccc(C)cc2)nc1C	-11%	i	26µM*	-5	i
Cc1ccc(C)c(NC(=S)/C(=C(\[O-])c2ccc(Cl)s2)[n+]2ccccc2)c1	-10%	i	0.65µM*	43	i
O=C(Nc1nnc(SCC(=O)N2CCCc3ccccc32)s1)c1ccccc1	-14%	i	0%	-12	?
COc1ccc(Nc2nc(-c3ccccc3F)nc3ccccc23)cc1OC	4%	i	-8%	-61*	i
Cc1cc(N2CCN(c3ccccc3)CC2)n2ncnc2n1	-5%	i	6%	1	?
NC(=O)c1c(NC(=O)c2ccc([N+](=O)[O-])o2)sc2c1CCCC2	1.5µM*	16µM*	2.6µM*	/	?
CC1(C)Cc2c(sc3nc(SCC(=O)NCc4ccco4)n(-c4ccccc4)c(=O)c23)CS1	-1%[9.22 µM]	i	7.1µM*	9	i
C#CC(=O)N(c1ccc(OC)cc1OC)C(C(=O)NC1CCCC1)c1cccs1 (centres undefined)	?	i	?	-102*	i
CCNc1ccc(/C=C2\C=Cc3ccccc32)cc1	/	i	/	/	i
Cc1cc(Nc2ccc3c(c2)OCCO3)c2cccc(C)c2n1	-8%	?	19%	-94*	23µM*
Cc1nc(N2CCCCC2)sc1C(=O)c1cccc([N+](=O)[O-])c1	3%	i	-2%	-103*	?
O=C(COc1ccc2ccccc2c1)Nc1ccc2c3c(cccc13)CC2	-9%	i	21µM*	7	i
COc1ccc(S(=O)(=O)N2CCC(C(=O)NC3CC3)CC2)cc1	-26%	i	-1%	10	i
Cc1cc(C)c(NC(=O)CN2C(=O)CCn3nc(-c4cccn4C)cc32)c(C)c1	/	i	/	/	i
CN(C(=O)Cn1ncc2c1-c1ccccc1OC2)c1ccc(Br)cc1	/	i	/	/	i
O=C(COc1ccc(Br)cc1)N(Cc1ccco1)C1CCS(=O)(=O)C1 (centres undefined)	2%	i	6%	17	i
